“And” between values parts separate entries of the source, which are not always exact repeats. Equal values may be shown once. Inconclusive results are not listed. Where a call stands in place of a potency, no number is given. Some structures have more than one record in an assay (separate samples or runs), and their calls can disagree. The source made the active and inactive calls. Calls come from the whole dose curve; as a rule, active = well fitted cell-killing curve with a large enough effect in the repeat runs (not every such curve was filed as active); inconclusive = weak or mixed curves, or effect the other way; inactive = no such curve, though single readings can be large or run the other way.
Potency is the fitted concentration of half-maximal effect.

This experiment can be described thus: qHTS assay to identify small molecule antagonists of the farnesoid-X-receptor (FXR) signaling pathway - cell viability counter screen (AID 743221). Note: nearly all actives have a fitted effect of over 50% in size. To be noted: FXR-bla HEK293T viability, CellTiter-Glo luminescence, 16 h; series mostly up to 62.6 µM. The text has this: National Center for Advancing Translational Sciences [NCATS]
NIH Chemical Genomics Center [NCGC]
U.S. Environmental Protection Agency [EPA]
National Institutes of Environmental Health Sciences [NIEHS]
National Toxicology Program [NTP]
U.S. Food and Drug Administration [FDA]
The farnesoid-X-receptor (FXR), a nuclear hormone receptor, is highly expressed in liver, intestine, kidney and adrenal cortex. Natural ligands of FXR are the bile acids (Cholic acid, Chenodeoxy cholic acid etc). FXR is an important regulator of diverse metabolic pathways, including the bile acid homeostasis, lipid and glucose metabolisms. FXR regulates the expression of target genes by binding either as a monomer or as a heterodimer with the retinoid X receptor (RXR). Numerous studies have reported that FXR exerts protective function during cholestasis, diabetes, liver regeneration, and cancer. To identify compounds that inhibit FXR signaling, GeneBLAzer FXR-UAS-bla HEK 293T cell line (Invitrogen, Carlsbad, CA) containing a beta-lactamase reporter gene under the control of a UAS response element was used to screen the Tox21 10K compound library. The cytotoxicity of the Tox21 compound library against the FXR-bla cell line was tested in parallel by measuring the cell viability using CellTiter-Glo assay in the same wells.
Tox21 Assay Protocol Summary:
FXR-bla cells were dispensed at 5000 cells/5uL/well in 1536-well black wall/clear bottom plates using a Multidrop Combi (Thermo Fisher Scientific, Waltham, MA) dispenser. After the assay plates were incubated at 37 C and 5% CO2 for 5 h, 23 nL of compounds dissolved in DMSO, positive controls or DMSO only was transferred to the assay plate by a Pintool station (Kalypsys, San Diego, CA), followed by addition of 1 uL Chenodeoxycholic acid (50 uM, final concentration in the wells). The assay plates were incubated at 37C for 16 h. After 1 uL of LiveBLAzerTM B/G FRET substrate was added using a Bioraptr Flying Reagent Dispenser (FRD) workstation (Beckman Coulter, Indianapolis, IN), the plates were incubated at room temperature for 2 h, and fluorescence intensity was measured by an Envision plate reader (PerkinElmer, Shelton, CT). For cell viability readout that measures cytotoxicity, 4uL/well of CellTiter-Glo reagent was added into the assay plates using a Bioraptr FRD. After 30 min incubation at room temperature, the luminescence intensity in the plates was measured using a ViewLux plate reader (PerkinElmer).
On the technique in general: Quantitative high-throughput screening tests each substance at several concentrations.
With `NC(=O)CN1CCCC1=O`, the Potency result was “inactive”.
The same measure for `N#Cc1cccnc1`: “inactive”; for `O=C1CCCO1`: “inactive”; for `C=CC(=O)OCC(CC)(COC(=O)C=C)COC(=O)C=C`: “inactive and 43.6 µM (active)”.
With `CCN(CC)C(=O)C(C)Oc1cccc2ccccc12` (stereo not given), the Potency entry was “inactive”.
For the molecule `CCOP(=S)(OCC)SCSC(C)(C)C`, the Potency result is “inactive”.
With `COP(=S)(OC)Oc1ccc(Sc2ccc(OP(=S)(OC)OC)cc2)cc1`, the Potency entry is “inactive”.
In the case of `CCOP(=S)(OCC)SCn1c(=O)oc2cc(Cl)ccc21`, the Potency result is “inactive”.
Turning to `COc1ccc(CO)cc1`, the Potency result is “inactive”.
`CCCCOC(=O)COC(=O)c1ccccc1C(=O)OCCCC`: the Potency result is “inactive”.
The same measure for `CCC/C=N/O`: “inactive”; for `CNC(=S)S`: “inactive”; for `CC1=C(C(=O)Nc2ccccc2)SCCO1`: “inactive”.
With `CNC(=O)Oc1cccc2c1OC(C)(C)C2`, the Potency result was “inactive”.
Regarding `O=S(=O)(O)C(F)(F)C(F)(F)C(F)(F)C(F)(F)C(F)(F)C(F)(F)C(F)(F)C(F)(F)F`, the Potency is 41.6 µM (active) and 13.8 µM (active) and 6.16 µM (active).
`CS(=O)(=O)NC(=O)c1cc(Oc2ccc(C(F)(F)F)cc2Cl)ccc1[N+](=O)[O-]`: the Potency entry was “inactive”.
As for `Cc1cccc(N=Nc2ccc(N(C)C)cc2)c1`, the Potency entry is “inactive”.
The same measure for `CC(C)=CC1C(C(=O)OCc2cccc(Oc3ccccc3)c2)C1(C)C` (stereo not given): “inactive”.
As for `O=C(O)c1nn(Cc2ccc(Cl)cc2Cl)c2ccccc12`, the Potency entry is “inactive”.
For `CCCCOCCOC(C)=O`, the Potency result was “inactive”.
`CCCCCCCCCCCCCl`: the Potency entry is “inactive”.
With `C[C@]12CC[C@H]3[C@@H](CCC4=CC(=O)CC[C@@H]43)[C@@H]1CC[C@@H]2O`, the Potency result was “inactive”.
With `CCOP(=O)(OCC)OCC`, the Potency result was “inactive”.
With `O=C(O)CF`, the Potency result was “inactive”.
The same measure for `COP(=O)(NC(C)=O)SC` (stereo not given): “inactive”; for `c1ccc(C2CO2)cc1` (stereo not given): “inactive”; for `CCCCCCCC[N+](C)(CCCCCCCC)CCCCCCCC`: 13.8 µM (active) and 7.77 µM (active) and 21.9 µM (active).
In the case of `CC(C)(O)C#N`, the Potency entry was “inactive”.
In the case of `CC1(C)Cc2cccc(O)c2O1`, the Potency result was “inactive”.
For the molecule `CCC[CH2][Sn]([Cl])([CH2]CCC)[CH2]CCC`, the Potency is 1.95 µM (active) and 2.45 µM (active).
`CC(C)=CC1C(C(=O)OCN2C(=O)C3=C(CCCC3)C2=O)C1(C)C` (stereo not given): the Potency result was “inactive”.
Take `O=C1Nc2ccc(Cl)cc2C(c2ccccc2)=NC1O` (stereo not given): the Potency result is “inactive”.
In the case of `c1ccc2c(c1)Nc1ccccc1S2`, the Potency entry is “inactive”.
Turning to `Clc1cccc(C(Cl)(Cl)Cl)n1`, the Potency result is “inactive”.
`CC(C)CON=O`: the Potency result is “inactive”.
As to `Cl`, the Potency entry is “inactive”.
With `C[N+](C)(C)CC(=O)O`, the Potency result was “inactive”.
As to `CCOP(=S)(OCC)OP(=S)(OCC)OCC`, the Potency entry is “inactive”.
The same measure for `[Cl-].[Cl-].[Cl-].[Fe+3]`: “inactive”; for `ClCc1ccccn1`: “inactive”.

These data come from PubChem BioAssay (Tox21).
